Where “and” joins values, the source holds several entries; their conditions need not be identical. Identical values can stand only once. Results filed as inconclusive are left out. Some structures have more than one record in an assay (separate samples or runs), and their calls can disagree. Calls of active or inactive are those of the source. Calls come from the whole dose curve.
How the values were obtained:
[1] = target: Acetylcholinesterase (Homo sapiens) (UniProt P22303); assay: Acetylcholinesterase (AChE) small molecule antagonists: colormetric cell-based qHTS assay (AID 1347395); note: nearly all actives have a fitted effect of over 30% in size; note: potency is the fitted concentration of half-maximal effect
Sequence of Acetylcholinesterase (Homo sapiens) (P22303 whole entry, looked up): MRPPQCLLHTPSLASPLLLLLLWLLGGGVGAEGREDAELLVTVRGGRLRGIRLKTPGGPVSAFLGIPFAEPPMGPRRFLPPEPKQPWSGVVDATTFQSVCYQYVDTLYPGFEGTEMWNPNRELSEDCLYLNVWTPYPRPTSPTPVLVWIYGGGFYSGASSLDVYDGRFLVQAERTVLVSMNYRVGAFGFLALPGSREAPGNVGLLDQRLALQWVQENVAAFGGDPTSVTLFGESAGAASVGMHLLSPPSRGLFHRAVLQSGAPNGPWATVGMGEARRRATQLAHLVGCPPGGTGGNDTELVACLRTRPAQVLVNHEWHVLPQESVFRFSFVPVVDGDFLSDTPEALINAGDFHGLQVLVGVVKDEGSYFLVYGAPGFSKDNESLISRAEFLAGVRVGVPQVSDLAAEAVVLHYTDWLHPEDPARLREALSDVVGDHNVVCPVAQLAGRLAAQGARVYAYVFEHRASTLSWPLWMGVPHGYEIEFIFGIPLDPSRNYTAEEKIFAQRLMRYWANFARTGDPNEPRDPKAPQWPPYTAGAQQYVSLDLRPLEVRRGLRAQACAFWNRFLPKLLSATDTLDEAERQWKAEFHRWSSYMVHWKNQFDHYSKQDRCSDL
Outline: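 Colorimetric readout: DTNB quantifies thiocholine from acetylthiocholine hydrolysed by endogenous AChE of SH-SY5Y cells (2,000/well, plated overnight). Compound pretreatment 30 min, substrate incubation 90 min, both 37 C.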

[2] = target: Acetylcholinesterase (Homo sapiens) (UniProt P22303); assay: Acetylcholinesterase (AChE) small molecule antagonists: enzyme-based qHTS assay (AID 1347397); details: Potency: AChE enzyme activity inhibition; outcome: AChE enzyme activity inhibition; note: nearly all actives have a fitted effect of over 55% in size; note: potency is the fitted concentration of half-maximal effect
Outline: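 Enzyme inhibition was scored from DTNB-detected thiocholine formed by recombinant human AChE acting on acetylthiocholine. The 30 min compound preincubation and 10 min substrate reaction were both run at room temperature, with DMSO as vehicle control.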

[3] = target: Acetylcholinesterase (Homo sapiens) (UniProt P22303); assay: Acetylcholinesterase (AChE) small molecule antagonists: fluorescence cell-based qHTS assay (AID 1347398); details: Potency: AChE activity; outcome: AChE activity; note: nearly all actives have a fitted effect of over 50% in size; note: potency is the fitted concentration of half-maximal effect
Outline: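 Endogenous acetylcholinesterase of SH-SY5Y neuroblastoma cells is measured in situ. After overnight attachment and 30 min compound exposure, cells receive acetylthiocholine and Thiolite Green; fluorescence is read after 40 min at room temperature.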

[4] = target: Acetylcholinesterase (Homo sapiens) (UniProt P22303); assay: Acetylcholinesterase (AChE) small molecule antagonists: enzyme-based qHTS assay with human liver microsomes (AID 1347399); details: Potency: qHTS inhibition; outcome: qHTS inhibition; note: nearly all actives have a fitted effect of over 60% in size
Outline: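 Recombinant human AChE (50 mU/mL in the enzyme mix) and human liver microsomes (0.25 mg/mL final) were preincubated with compound and NADPH (0.25 mg/mL final) for 30 min at 37 C. Acetylthiocholine/DTNB was then added; thiocholine was read colorimetrically after 10 min at room temperature.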
% is set by controls: 0 for no effect and ±100 for the full control effect.

CN1CCc2cccc3c2[C@H]1Cc1ccc(O)c(O)c1-3
active: Potency [1] 64 µM | Potency [2] 40.4 µM and 21.1 µM | Potency [3] 64 µM
inactive: Potency [4]

ClC/C=C\CCl
inactive: Potency [1] | Potency [2] | Potency [3] | Potency [4]

N#C[C@@H]1C[C@@H]2C[C@@H]2N1C(=O)[C@@H](N)C12CC3CC(CC(O)(C3)C1)C2
inactive: Potency [1] | Potency [2] | Potency [3] | Potency [4]

C=C(C)C(=O)OC(C)C
inactive: Potency [1] | Potency [2] | Potency [3] | Potency [4]

CC(C)c1ccccc1C(C)C
inactive: Potency [1] | Potency [2] | Potency [3] | Potency [4]

C1CCC2OC2C1 (stereo not given)
inactive: Potency [1] | Potency [2] | Potency [3] | Potency [4]

CN1C(C)(C)CC(O)CC1(C)C
inactive: Potency [1] | Potency [2] | Potency [3] | Potency [4]

CCCCOC(=O)CCCCCCCCC(=O)OCCCC
inactive: Potency [1] | Potency [2] | Potency [3] | Potency [4]

CCNC(=O)N1CCN(CCCC(c2ccc(F)cc2)c2ccc(F)cc2)CC1
inactive: Potency [1] | Potency [2] | Potency [3] | Potency [4]

CCc1cnc(C(=O)O)c(C(=O)O)c1
inactive: Potency [1] | Potency [2] | Potency [3] | Potency [4]

CC1=C(/C=C/C(C)=C/C=C/C(C)=C/CO)C(C)(C)CCC1
inactive: Potency [1] | Potency [2] | Potency [3] | Potency [4]

Cc1c(Cl)cccc1Cl
inactive: Potency [1] | Potency [2] | Potency [3] | Potency [4]

O=CCc1ccccc1
inactive: Potency [1] | Potency [2] | Potency [3] | Potency [4]

O=c1[nH]cc(F)c(=O)[nH]1
inactive: Potency [2] | Potency [3] | Potency [4]
20.8 µM (active) and inactive: Potency [1]

CC1=CC(=O)CC(C)(C)C1
inactive: Potency [1] | Potency [2] | Potency [3] | Potency [4]

Cc1c(OCC(F)(F)F)ccnc1CS(=O)c1nc2ccccc2[nH]1 (stereo not given)
inactive: Potency [1] | Potency [2] | Potency [3] | Potency [4]

CCCCOC(=O)c1ccccc1
inactive: Potency [1] | Potency [2] | Potency [3] | Potency [4]

O=Cc1ccc(Cl)c(Cl)c1
inactive: Potency [1] | Potency [2] | Potency [3] | Potency [4]

COc1cc(-c2ccc(=O)[nH]n2)ccc1OC(F)F
inactive: Potency [1] | Potency [2] | Potency [3] | Potency [4]

Cc1c(C(=O)O)cccc1[N+](=O)[O-]
inactive: Potency [1] | Potency [2] | Potency [3] | Potency [4]

CCOC(=O)CC(C(C)=O)C(C)=O
inactive: Potency [1] | Potency [2] | Potency [3] | Potency [4]

Cc1cc2c(s1)Nc1ccccc1N=C2N1CCN(C)CC1
inactive: Potency [1] | Potency [2] | Potency [3] | Potency [4]

c1cc2ccc3ccc4ccc5cccc6c(c1)c2c3c4c56
inactive: activity, negative = inhibition [1] 3.35% [at 4.07 µM] | activity change, negative = inhibition [2] 0.28% [at 4.07 µM] | activity change, negative = inhibition [3] 9.19% [at 3.98 µM] | activity change, negative = inhibition [4] 0.324% [at 4.07 µM]

CC1COC(=O)O1 (stereo not given)
inactive: Potency [1] | Potency [2] | Potency [3] | Potency [4]

CCCCCCCOC(C)=O
inactive: Potency [1] | Potency [2] | Potency [3] | Potency [4]

Cc1cc(C)c(C)c(O)c1
inactive: Potency [1] | Potency [2] | Potency [3] | Potency [4]

CCCCCCCCCCOc1cc2c(=O)c(C(=O)OCC)c[nH]c2cc1OCC
inactive: activity, negative = inhibition [1] 1.43% [at 10.5 µM] | activity change, negative = inhibition [2] 0.693% [at 10.5 µM] | activity change, negative = inhibition [3] -0.416% [at 10.5 µM] | activity change, negative = inhibition [4] -5.96% [at 10.5 µM]

O=S(=O)(O)c1ccc2ccccc2c1
inactive: Potency [1] | Potency [2] | Potency [3] | Potency [4]

CCOC(C)OCC
inactive: Potency [1] | Potency [2] | Potency [3] | Potency [4]

c1cc(N(CC2CO2)CC2CO2)ccc1Cc1ccc(N(CC2CO2)CC2CO2)cc1 (stereo not given)
inactive: Potency [1] | Potency [2] | Potency [3] | Potency [4]

Oc1ccccc1O
inactive: Potency [1] | Potency [2] | Potency [3] | Potency [4]

CC(=O)CCC(=O)O
inactive: Potency [1] | Potency [2] | Potency [3] | Potency [4]

COC(=O)CCCCC(=O)OC
inactive: Potency [1] | Potency [2] | Potency [3] | Potency [4]

CNC(=O)c1ccccc1
inactive: Potency [1] | Potency [2] | Potency [3] | Potency [4]

CCSC(=O)N(CC)CC
inactive: Potency [1] | Potency [2] | Potency [3] | Potency [4]

Cc1ccccc1OCC(=O)O
inactive: Potency [1] | Potency [2] | Potency [3] | Potency [4]

CN(C)CCOCCN(C)C
inactive: Potency [1] | Potency [2] | Potency [3] | Potency [4]

C[C@H]1C[C@H]2[C@@H]3CCC4=CC(=O)C=C[C@]4(C)[C@@]3(Cl)[C@@H](O)C[C@]2(C)[C@@]1(O)C(=O)CO
inactive: Potency [1] | Potency [2] | Potency [3] | Potency [4]

CCC1COC(=O)O1 (stereo not given)
inactive: Potency [1] | Potency [2] | Potency [3] | Potency [4]

c1ccc2cnncc2c1
inactive: Potency [1] | Potency [2] | Potency [3] | Potency [4]

CCCCCCCCCCCSCC(=O)O
inactive: Potency [1] | Potency [2] | Potency [3] | Potency [4]

CCCCCCCCCCCC[N+](C)(C)CCCS(=O)(=O)[O-]
inactive: Potency [1] | Potency [2] | Potency [3] | Potency [4]

CC(C)CCO
inactive: Potency [1] | Potency [2] | Potency [3] | Potency [4]

CC(C)NCC(O)COc1ccc(COCCOC(C)C)cc1 (stereo not given)
inactive: Potency [1] | Potency [2] | Potency [3] | Potency [4]

CC(C)(C)c1cc(Cc2cc(C(C)(C)C)c(O)c(C(C)(C)C)c2)cc(C(C)(C)C)c1O
inactive: Potency [1] | Potency [2] | Potency [3] | Potency [4]

O=C1CCCCCCCCCCCCCC1
inactive: Potency [1] | Potency [2] | Potency [3] | Potency [4]

COC(C)(C)OC
inactive: Potency [1] | Potency [2] | Potency [3] | Potency [4]

CCCCCCCCCCCC(=O)N(C)CC(=O)O
inactive: Potency [1] | Potency [2] | Potency [3] | Potency [4]

CCCCC(CC)COC(=O)c1ccc(N(C)C)cc1 (stereo not given)
inactive: Potency [1] | Potency [2] | Potency [3] | Potency [4]

Cc1cccc2ccccc12
inactive: Potency [1] | Potency [2] | Potency [3] | Potency [4]

C1CCCC1
inactive: Potency [1] | Potency [2] | Potency [3] | Potency [4]

O=C(O)C(=O)Cc1ccccc1
inactive: Potency [1] | Potency [2] | Potency [3] | Potency [4]

C=CCOC(=O)CC(C)C
inactive: Potency [1] | Potency [2] | Potency [3] | Potency [4]

OCC1(CO)COCOC1
inactive: Potency [1] | Potency [2] | Potency [3] | Potency [4]

CCN(Cc1ccccc1)c1ccccc1
inactive: Potency [1] | Potency [2] | Potency [3] | Potency [4]

Cn1c(=O)c2c(ncn2CC2OCCO2)n(C)c1=O
inactive: Potency [1] | Potency [2] | Potency [3] | Potency [4]

CC(=O)OC(C)OC(C)=O
inactive: Potency [1] | Potency [2] | Potency [3] | Potency [4]

Cc1ccc(C=O)cc1C
inactive: Potency [1] | Potency [2] | Potency [3] | Potency [4]

Cc1scc2c1N(C(=O)CN1CCN(C)CC1)c1ccccc1NC2=O
inactive: Potency [1] | Potency [2] | Potency [3] | Potency [4]

Nc1ccc2c(c1)CN1C(=O)c3ccccc3C1=N2
inactive: activity, negative = inhibition [1] -3.06% [at 23.6 µM] | activity change, negative = inhibition [2] 1.39% [at 23.6 µM] | activity change, negative = inhibition [3] -15.4% [at 23.8 µM] | activity change, negative = inhibition [4] 6.82% [at 23.6 µM]

From PubChem BioAssay (Tox21)
